Compound activity deposited in PubChem by Sanford-Burnham Center for Chemical Genomics.
CYP2C19 activ: increases human CYP2C19 enzyme activity; P33261; recombinant CYP2C19, luciferin-H EGE luminescence; active compounds read high; 0 = fully inhibited enzyme, 1 = untreated enzyme; activation factor at 5 µM; 96,000 tested, under 10 active; AID 1025;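 active = activation factor of at least 2 at 5 µM in the primary screen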;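 note: 0 = wells with 2.5 mM tranylcypromine and 1 = vehicle-only wells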
CYP2C19 inhib: blocks human cytochrome P450 2C19; CYP2C19 Supersomes, luciferin-H EGE luminescence, 30 min; AID 778; P33261; 21% of 96,000 active; inhibition, % at 5 µM;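 active = CYP2C19 inhibition above a set limit at 5 µM in the primary screen, cut at about 50% in these data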;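 note: plate controls were negative control wells for no effect and 2.5 mM tranylcypromine positive control for full effect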
CD11b adhes inh: inhibitors of human CD11b/CD18 binding to fibrinogen. 0.54% of 93,000 active. P05107+P11215. AID 1497. K562 CD11b/CD18 adhesion to fibrinogen, ATPlite luminescence; Mn2+ added to activate the integrin. inhibition, % at 10 µM;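 active = primary inhibition of 50% or more at 10 µM, then 40% or more on retest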
CYP2C9 inh: inhibitors of human CYP2C9. AID 777. P11712. inhibition, % at 5 µM. CYP2C9 Supersomes, luciferin-H conversion, luminescence. 20% of 96,000 active;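 active = blocking of liver enzyme CYP2C9 beyond about 50% at 5 µM, limit read from the data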
Target sequence (P11712 whole entry, looked up): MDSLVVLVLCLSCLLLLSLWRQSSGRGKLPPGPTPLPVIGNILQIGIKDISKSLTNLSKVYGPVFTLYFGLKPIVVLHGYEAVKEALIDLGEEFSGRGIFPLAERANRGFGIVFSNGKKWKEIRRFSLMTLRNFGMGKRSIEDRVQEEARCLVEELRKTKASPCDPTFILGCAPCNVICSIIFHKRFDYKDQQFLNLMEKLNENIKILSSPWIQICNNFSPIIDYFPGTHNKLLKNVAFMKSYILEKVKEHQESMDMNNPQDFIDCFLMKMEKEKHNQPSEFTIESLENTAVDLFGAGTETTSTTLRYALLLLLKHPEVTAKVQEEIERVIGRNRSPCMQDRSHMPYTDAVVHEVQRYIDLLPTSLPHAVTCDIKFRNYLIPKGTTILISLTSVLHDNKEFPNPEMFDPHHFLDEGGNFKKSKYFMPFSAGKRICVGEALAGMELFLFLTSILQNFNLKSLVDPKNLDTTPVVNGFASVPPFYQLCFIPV
Mac1 fbg enh: enhancers of human CD11b/CD18 binding to fibrinogen; P05107+P11215; K562 CD11b/CD18 adhesion to fibrinogen, ATPlite luminescence; activation, % at 10 µM; 0.07% of 93,000 active; AID 1499;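 active = 10 µM primary screen giving 50% or more activity, confirmed by 40% or more on retest at that dose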
CYP2C9 act: increases human cytochrome P450 2C9 activity; P11712; recombinant CYP2C9, luciferin-H conversion, luminescence; active compounds read high; factor 1 = untreated enzyme, 0 = blocked; activation factor at 5 µM; 1.4% of 96,000 active;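 active = activation factor of 2 or more for CYP2C9 at a 5 µM dose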;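 note: 0 = sulfaphenazole-blocked wells and 1 = vehicle-only wells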
Numbers without * were called inactive; . = not tested or not shown. Hits are enriched below; roughly 28% of the tested compounds scored in any of these assays.

SMILES	CYP2C19 activ	CYP2C19 inhib	CD11b adhes inh	CYP2C9 inh	Mac1 fbg enh	CYP2C9 act
CCCC1=C(C(=O)OCC)C(c2ccncc2)n2ncnc2N1 (stereo unspecified)	0.2	78.4*	-48.5	97.2*	-3.6	0
Cc1ccc(C(=O)N/C(=C\c2ccc(-c3ccc(Br)cc3)o2)C(=O)NC2CCS(=O)(=O)C2)cc1 (stereo unspecified)	.	.	4.5	.	9.8	.
CC(C)N(Cc1nc(-c2ccccc2)no1)C(=O)c1ccc2c(c1)OCO2	0.3	68.9*	-0.4	42.6	4.7	0.6
Cc1ccc(-n2nc(C)c3c(C)cc(=O)[nH]c32)cc1	0.8	16.3	3.1	32.8	-2.3	0.7
CCOC(=O)C1CCN(C(=O)c2ccccc2N(C)S(C)(=O)=O)CC1	1	-1.7	-16.1	-5.3	-4.2	1.1
COc1ccc(/C=C2\C(=O)NCC(=O)N2Cc2ccccc2)cc1	0.4	64.6*	-8.3	53.2*	0.2	0.5
Cn1cccc1C(=O)C(=O)Nc1cccc(Cl)c1Cl	0.7	28.1	.	-99.1	.	2*
NS(=O)(=O)c1ccc(Nc2nc(-c3ccc(O)cc3)cs2)cc1	0.6	36.2	6.5	86.5*	-4.2	0.1
O=S(CC1CC1(Cl)Cl)CC1CC1(Cl)Cl (stereo unspecified)	.	.	4.3	.	3.8	.
CC1(C)CC(=O)C=C(Nc2cc(-c3ccccc3)[nH]n2)C1	0.9	14.0	-1.8	53.2*	2.6	0.5
Cc1ccc(NC(=O)N/C=C/c2ccco2)cc1	0.6	43.4	-42.9	33.4	4.3	0.7
Cc1c(C)n(C(=O)CN2CCN(c3ccccc3)CC2)c2ccccc12	0.4	56.2*	-6.2	-57.1	2.8	1.6
CCCCCCC1NC(C(=O)O)CS1 (stereo unspecified)	1	3.2	1.8	-3.6	2.0	1
CCS(=O)(=O)N1Cc2ccccc2CC1C(=O)N1CCN(c2ccccc2)CC1 (stereo unspecified)	0.7	32.3	.	-18.3	.	1.2
O=C(N/N=C\c1ccc(CN(Cc2ccc(Cl)cc2)S(=O)(=O)c2ccccc2)o1)C(=O)Nc1ccc(F)cc1	0.2	81.9*	-5.4	76.3*	-3.7	0.2
O=C(CNS(=O)(=O)c1cccc2nonc12)NCc1ccc(F)cc1	0.5	52.9*	-27.9	49.0	0.6	0.5
COc1ccc(C2C(C(=O)NCCN(C)C)c3ccccc3C(=O)N2C)cc1OC (stereo unspecified)	1.2	-20.6	-3.0	-12.0	-2.8	1.1
O=C(CCCn1c(=O)oc2ccccc21)N1CCc2ccccc2C1	0.2	75.4*	-12.2	-1.4	0.9	1
Cc1cccc2c1NC(C)CC2C (stereo unspecified)	1	0.7	-10.3	6.1	-1.2	0.9
c1cn(C23CC4CC(CC(C4)C2)C3)cn1	0.1	87.0*	.	95.9*	.	0
CCSc1nnc(NC(=O)CSc2nc3c(c(=O)n2CC)SC(C)C3)s1 (stereo unspecified)	1	2.8	.	38.3	.	0.6
CCOCCCNc1nc2c(c(=O)n(C)c(=O)n2C)n1CCCc1ccccc1	0.3	68.2*	-1.8	81.8*	1.2	0.2
COC(c1ccccc1)c1c(-c2ccccc2)nn(C)c1Cl (stereo unspecified)	0.1	94.1*	-5.2	70.8*	1.6	0.3
O=C(CCN1C(=O)c2ccccc2C1=O)NCc1ccncc1	0.7	34.4	26.2	25.5	-0.6	0.7
COc1cc(NS(=O)(=O)c2ccc(NC(=S)NC(=O)c3cccs3)cc2)nc(OC)n1	.	.	5.3	.	-0.7	.
SMILES	CYP2C19 activ	CYP2C19 inhib	CD11b adhes inh	CYP2C9 inh	Mac1 fbg enh	CYP2C9 act
CCOC(=O)c1[nH]c2ccccc2c1N=CN(CC)CC	1	0.7	-17.2	4.9	1.5	1
CC(=O)c1cccc(NC(=O)CN(Cc2ccccc2)S(C)(=O)=O)c1	0.2	75.6*	-7.1	37.5	-2.3	0.6
O=C1c2ccccc2C(Nc2cccc(C(F)(F)F)c2)N1Cc1ccco1 (stereo unspecified)	0.3	67.9*	39.9	60.0*	-3.0	0.4
CS(=O)(=O)N(Cc1ccccc1)c1ccccc1C(=O)Nc1ccccc1C(=O)NCc1ccco1	0.1	89.3*	-27.6	83.6*	1.6	0.2
COc1ccc(N(CC(=O)Nc2cc(OC)ccc2OC)S(=O)(=O)c2c(C)nn(C)c2C)cc1	0.2	75.8*	-16.7	84.1*	2.0	0.2
COC(=O)c1cncc(O)c1	0.9	6.0	1.9	-22.8	5.2	1.2
COC(=O)c1c(C(=O)OC)c2cc(C)ccn2c1Cl	0.5	46.7	-7.1	54.1*	-3.3	0.5
Cc1cc2c(cc(C(=O)OC(C(=O)NCc3ccco3)C(C)C)n2C)o1 (stereo unspecified)	0.3	65.6*	-2.0	46.6	7.8	0.5
Cc1ccc(OCc2ccc(C(=O)O)o2)c([N+](=O)[O-])c1	.	.	5.1	.	-0.2	.
COc1ccc(-c2nc(N)ncc2-c2csc(C)n2)c(O)c1	0.1	87.0*	-4.9	3.1	-2.7	1
Cc1cc(C(F)F)n2nc(C(=O)Nc3cccnc3Cl)nc2n1	1.1	-7.2	.	1.4	.	1
CCOc1nc(CC)nc(NC(=O)NS(=O)(=O)c2ccccc2Cl)n1	0.9	5.7	36.8	7.1	2.9	0.9
O=C(Cc1c(F)c(F)c(F)c(F)c1F)OC12CC3CC(C1)C(=O)C(C3)C2	0.3	71.6*	2.6	-1.0	5.4	1
COC(=O)c1oc2ccc(Br)cc2c1NC(=O)CCN1CCOCC1	0.6	44.9	-11.9	55.2*	0.0	0.4
Cc1ccc(C(C(=O)NCCc2ccccc2)N(C(=O)c2csnn2)C2CC2)o1 (stereo unspecified)	0.6	40.4	-5.8	22.8	-1.3	0.8
CC(C)(C)c1ccc(S(=O)(=O)NCCc2ccncc2)cc1	0	99.9*	17.8	91.8*	-7.1	0.1
Cc1ccc(C(=O)NC2CCCCCC2)cc1N1CCCC1=O	1.2	-16.2	4.9	-15.5	-4.5	1.2
Cc1cccc(/C(N)=N/OC(=O)c2cccs2)c1	0.8	22.5	.	37.6	.	0.6
COc1ccc2c(c1)nc(SCC(=O)c1ccc(Br)s1)n2C	0.3	71.9*	.	51.3*	.	0.5
Cc1ccc(-c2ccc(/C=N/N3C(=O)C4C5C=CC(CC5)C4C3=O)o2)c([N+](=O)[O-])c1 (stereo unspecified)	1	-0.8	2.4	70.1*	3.4	0.3
CCCc1[nH]nc2c1C(c1ccccc1OC)C(C#N)=C(N)O2 (stereo unspecified)	0.7	27.6	-15.1	17.4	1.9	0.8
c1ccc2c(c1)CCN(c1ncnc3nc[nH]c13)C2	1.1	-13.1	-1.1	-4.2	-1.3	1
C/C(N)=C(/C#N)C(=O)COC(=O)COc1ccc(Cl)cc1	0.8	20.5	-34.5	-5.2	1.3	1.1
COc1cccc(CNCCc2c[nH]c3ccccc23)c1OCc1ccccc1	.	.	59.6*	.	0.9	.
COCCNC(=O)c1ccccc1-c1nc(-c2ccccc2OC)no1	0.9	11.1	-2.1	18.7	-3.1	0.8
CC(C)NC(=O)Cn1c(SCC(=O)N2CCCc3ccccc32)nc2ccccc21	0.4	58.4*	-41.8	84.9*	-4.6	0.2
